Consider six compounds from PubChem BioAssay (EPA / NIEHS).

Read-out in test [1]: Interleukin-8 (IL8), CXCL8 (gene 3576)
Nature of the test: BSK_3C_IL8: BioMAP Diversity Plus: 3C Assay for Interleukin-8 (IL8) Biomarker Activity (AID 2283020). To be noted: primary human endothelial cells (HUVEC); actives raise or lower the signal. The method, boiled down:
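Using DMSO-treated wells as the baseline, bidirectional curve fitting was applied to ELISA-measured IL-8 from human umbilical vein endothelial cultures sampled 24 h after compound addition.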

Read-out in test [2]: Monokine induced gamma interferon (MIG), CXCL9 (gene 4283)
Briefly: BSK_3C_MIG: BioMAP Diversity Plus: 3C Assay for Monokine induced gamma interferon (MIG) Biomarker Activity (AID 2283021). To be noted: primary human endothelial cells (HUVEC); actives raise or lower the signal. The method, boiled down:
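ELISA-measured MIG in dosed HUVEC 3C cultures at 24 h, analysed by bidirectional fitting with DMSO defining baseline activity.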

Test [3] has as its target human Vitamin D Receptor (VDR), VDR (gene 7421) (UniProt P11473). Nature of the test: ATG_VDR_TRANS: Attagene TRANS-FACTORIAL HepG2 Assay for human Vitamin D Receptor (VDR) (AID 2283022; active means hit-call score of the fitted dose curve at least 0.9, where 1 is the maximum). The method in brief:
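HepG2 cells were transiently transfected with GAL4-UAS reporter units and a chimeric VDR-Gal4 construct, then dosed for 24 hours. Reporter mRNA was quantified by RT-PCR, fluorescent labeling, HpaI digestion and capillary electrophoresis; gain of signal analysed vs DMSO.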

A short description of test [4]: BSK_3C_SRB: Viability Assessment in the BioMAP Diversity Plus: 3C Assay (AID 2283023).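 Further: fitted both ways against DMSO so a hit may be signal rise or drop.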 The conditions noted are these: primary human endothelial cells (HUVEC). The method in brief:
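Human umbilical vein endothelial cells in the 3C system, treated 24 h. Total protein measured by 0.1% sulforhodamine B staining after 10% TCA fixation, read at 560 nm; bidirectional fit versus DMSO.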

Read-out in test [5]: Matrix Metallopeptidase 1 (MMP1), MMP1 (gene 4312)
Nature of the test: BSK_BE3C_MMP1: BioMAP Diversity Plus: BE3C Assay for Matrix Metallopeptidase 1 (MMP1) Biomarker Activity (AID 2283024). The conditions noted are these: primary human bronchial epithelial cells; actives raise or lower the signal. The method, boiled down:
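In this multiplexed primary-cell system, human bronchial epithelium received chemicals for 24 h before an ELISA for MMP1. Values reflect bidirectional fits normalised to the DMSO baseline.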

Test [6] in a line: BSK_3C_Vis: BioMAP Diversity Plus: 3C Assay for Morphology Visualization (AID 2283025).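 Further: fitted both ways so gain or loss versus DMSO counts.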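 On AC50: light microscopy image of cell morphology used as background control.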 To be noted: primary human endothelial cells (HUVEC). The method in brief: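 Light-microscopy morphology readout, 24 h exposure, human primary umbilical vein endothelium; analysed relative to DMSO with bidirectional fitting.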
Read-out in test [7]: Pselectin, SELP (gene 6403)
Briefly: BSK_4H_Pselectin: BioMAP Diversity Plus: 4H Assay for Pselectin Biomarker Activity (AID 2283026). The conditions noted are these: primary human endothelial cells (HUVEC); actives raise or lower the signal. The method, boiled down:
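Bidirectional fits against DMSO gave the endpoint. Cells: primary human umbilical vein endothelium, chemical-treated for 24 h before ELISA detection of P-selectin.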

The nature of test [8]: BSK_4H_SRB: Viability Assessment in the BioMAP Diversity Plus: 4H Assay (AID 2283027).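 Further: cells exposed to compound for 24 h before staining.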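 On AC50: curves fitted both ways versus DMSO so AC50 may be loss or gain.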 The conditions noted are these: primary human endothelial cells (HUVEC). The method in brief: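 Cytotoxicity readout: sulforhodamine B (0.1%) staining of total protein after 10% TCA fixation, measured at 560 nm in human umbilical vein endothelium at 24 h. DMSO set the baseline; fitting was bidirectional.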

Test [9] in a line: BSK_BE3C_SRB: Viability Assessment in the BioMAP Diversity Plus: BE3C Assay (AID 2283028).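 On AC50: fitted both ways so AC50 may mark signal gain or loss versus DMSO.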 The conditions noted are these: primary human bronchial epithelial cells. The method in brief: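 Human bronchial epithelial primary cells in confluent culture, 24 h after chemical dosing; total protein by 0.1% SRB staining after 10% TCA fixation, read at 560 nm. Bidirectional fitting versus DMSO baseline.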

Read-out in test [10]: Thrombomodulin, THBD (gene 7056)
Briefly: BSK_3C_Thrombomodulin: BioMAP Diversity Plus: 3C Assay for Thrombomodulin Biomarker Activity (AID 2283029). The conditions noted are these: primary human endothelial cells (HUVEC); actives raise or lower the signal. The method, boiled down: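 In a multiplexed primary-cell system, human umbilical vein endothelium received chemical and was assayed 24 h later for thrombomodulin by ELISA. Parallel cultures were SRB-stained (0.1% SRB after 10% TCA fixation, read at 560 nm) to flag cytotoxicity.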

Read-out in test [11]: Urokinase-type plasminogen activator receptor (uPAR), PLAUR (gene 5329)
Briefly: BSK_4H_uPAR: BioMAP Diversity Plus: 4H Assay for Urokinase-type plasminogen activator receptor (uPAR) Biomarker Activity (AID 2283030). To be noted: primary human endothelial cells (HUVEC); actives raise or lower the signal. The method, boiled down:
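Human umbilical vein endothelial cells in the 4H system, 24 h after chemical dosing. Cell-surface uPAR measured by ELISA, fitted in both directions versus DMSO; cytotoxicity checked by SRB total protein in parallel cultures.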

Read-out in test [12]: Vascular endothelial growth factor receptor 2 (Homo sapiens) (UniProt P35968)
Briefly: BSK_4H_VEGFRII: BioMAP Diversity Plus: 4H Assay for Vascular endothelial growth factor receptor 2 (VEGFR2) Biomarker Activity (AID 2283031). The conditions noted are these: primary human endothelial cells (HUVEC); actives raise or lower the signal. The method, boiled down: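 Primary human umbilical vein endothelial cells (4H system), 24 h exposure; cell-surface VEGFR2 measured by ELISA. Bidirectional fitting versus DMSO; cytotoxicity checked in parallel by SRB total-protein staining.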

Read-out in test [13]: Human Leukocyte Antigen - DR isotype (HLADR), HLA-DRA (gene 3122)
Nature of the test: BSK_BE3C_HLADR: BioMAP Diversity Plus: BE3C Assay for Human Leukocyte Antigen - DR isotype (HLADR) Biomarker Activity (AID 2283032). To be noted: primary human bronchial epithelial cells; actives raise or lower the signal. The method in brief:
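BioMAP BE3C format: human bronchial epithelium, 24 h compound treatment, ELISA detection of HLA-DR, with bidirectional analysis relative to DMSO.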

Read-out in test [14]: Vascular cell adhesion molecule 1 (VCAM1), VCAM1 (gene 7412)
Briefly: BSK_4H_VCAM1: BioMAP Diversity Plus: 4H Assay for Vascular cell adhesion molecule 1 (VCAM1) Biomarker Activity (AID 2283033).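 Further: cell-surface VCAM-1 protein measured by ELISA.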 The conditions noted are these: primary human endothelial cells (HUVEC); actives raise or lower the signal. The method, boiled down: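 In this human endothelial (HUVEC) system, biomarker ELISA was run 24 h after compound addition, and total protein in parallel wells was assessed by SRB at 560 nm; DMSO served as negative control.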

Read-out in test [15]: Interferon-gamma inducible Protein 10 (IP10), CXCL10 (gene 3627)
Nature of the test: BSK_BE3C_IP10: BioMAP Diversity Plus: BE3C Assay for Interferon-gamma inducible Protein 10 (IP10) Biomarker Activity (AID 2283034). To be noted: primary human bronchial epithelial cells; actives raise or lower the signal. The method in brief:
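BE3C cells (human bronchial epithelial, primary); 24 h exposure; ELISA for IP-10; DMSO-referenced bidirectional fit.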

Read-out in test [16]: Monokine induced gamma interferon (MIG), CXCL9 (gene 4283)
Nature of the test: BSK_BE3C_MIG: BioMAP Diversity Plus: BE3C Assay for Monokine induced gamma interferon (MIG) Biomarker Activity (AID 2283035).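 Further: MIG protein measured by ELISA in BE3C cultures after 24 h of dosing.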 To be noted: primary human bronchial epithelial cells; actives raise or lower the signal. The method in brief:
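hu bronchial epithelial 1° cells, 24 h cpd; MIG by ELISA; bidirectional fit, DMSO = baseline.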

Read-out in test [17]: Transforming growth factor beta 1 (TGFb1), TGFB1 (gene 7040)
Briefly: BSK_BE3C_TGFb1: BioMAP Diversity Plus: BE3C Assay for Transforming growth factor beta 1 (TGFb1) Biomarker Activity (AID 2283036;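 further: TGF-b1 protein level measured by ELISA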). The conditions noted are these: primary human bronchial epithelial cells; actives raise or lower the signal. The method in brief:
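TGF-b1 measured via ELISA, 24 h after chemical dosing of human bronchial epithelial cells (BE3C). Overt cytotoxicity assessed in parallel by SRB (0.1%, TCA-fixed, 560 nm); analysis bidirectional relative to DMSO.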

Read-out in test [18]: Plasminogen activator inhibitor-1 (PAI1), SERPINE1 (gene 5054)
Briefly: BSK_BE3C_PAI1: BioMAP Diversity Plus: BE3C Assay for Plasminogen activator inhibitor-1 (PAI1) Biomarker Activity (AID 2283037). To be noted: primary human bronchial epithelial cells; actives raise or lower the signal. The method, boiled down: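 In this multiplexed primary-cell system, bronchial epithelial cells receive test chemical and are sampled at 24 h. PAI-1 is read by ELISA, with DMSO serving as negative control for bidirectional fitting.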

Read-out in test [19]: urokinase plasminogen activator (uPA), PLAU (gene 5328)
Briefly: BSK_BE3C_uPA: BioMAP Diversity Plus: BE3C Assay for urokinase plasminogen activator (uPA) Biomarker Activity (AID 2283038).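 Further: uPA protein level quantified by ELISA in cell cultures; uPA read one day after compound addition.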 To be noted: primary human bronchial epithelial cells; actives raise or lower the signal. The method in brief:
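Primary human bronchial epithelial cells, uPA measured by ELISA 24 h after dosing. Bidirectional change relative to DMSO; cytotoxicity checked in parallel cultures by sulforhodamine B total-protein staining.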

Read-out in test [20]: Urokinase-type plasminogen activator receptor (uPAR), PLAUR (gene 5329)
Briefly: BSK_BE3C_uPAR: BioMAP Diversity Plus: BE3C Assay for Urokinase-type plasminogen activator receptor (uPAR) Biomarker Activity (AID 2283039).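 On outcome: cells exposed to compound for one day before measurement.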 To be noted: primary human bronchial epithelial cells; actives raise or lower the signal. The method, boiled down:
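Chemically treated human bronchial epithelial cells (lung primary) are assayed for uPAR by ELISA after 24 h, with data fitted in both directions using DMSO as negative control.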

Each structure is given as a SMILES string. Inconclusive results are not listed. Active and inactive are the calls of the source. How the source made its calls, unless noted: active means hit-call score of the fitted dose curve at least 0.9, where 1 is the maximum; inactive means score below 0.9.

human Vitamin D Receptor (VDR), VDR (gene 7421), sequence (P11473 whole entry, looked up, the tested form may be a part): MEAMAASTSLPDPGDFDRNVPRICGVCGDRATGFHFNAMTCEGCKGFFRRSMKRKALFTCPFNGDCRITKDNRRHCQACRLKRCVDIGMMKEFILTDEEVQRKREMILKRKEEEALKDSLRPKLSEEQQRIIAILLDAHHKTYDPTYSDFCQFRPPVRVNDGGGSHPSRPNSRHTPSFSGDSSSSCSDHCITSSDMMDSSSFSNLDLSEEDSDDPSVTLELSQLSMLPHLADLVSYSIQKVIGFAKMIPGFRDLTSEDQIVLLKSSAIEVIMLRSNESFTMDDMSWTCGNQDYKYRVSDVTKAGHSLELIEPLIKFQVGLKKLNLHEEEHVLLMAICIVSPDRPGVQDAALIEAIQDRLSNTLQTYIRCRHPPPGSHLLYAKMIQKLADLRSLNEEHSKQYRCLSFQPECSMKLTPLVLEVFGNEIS

As for `C[Si](Cn1cncn1)(c1ccc(F)cc1)c1ccc(F)cc1`, the result in test [1], in [2], in test [3], in test [5], in test [7] and in test [8] was inactive. The result in test [9], in test [10], in [11], in test [12], in test [13] and in test [14] was inactive. In addition, the outcome in [15], in test [16], in test [17], in [18], in test [19] and in test [20] was inactive. Also, the AC50 in test [4] is 17.9 µM (active); in test [6], 39 µM (active).

As to `S=C1NCCN1`, the outcome in [1], in test [2], in [3], in test [4], in test [5] and in test [7] was inactive. For the same compound, the result in test [8], in test [9], in test [10], in [11], in [12] and in [13] was inactive. Besides, the result in test [14], in test [15], in [16], in test [17], in test [18] and in [19] was inactive. For the same compound, the values for the AC50 in test [6] and in test [20] were 39 µM (active) and 0.397 µM (active), respectively.

With `C#CCC1=C(C)C(OC(=O)C2C(C=C(C)C)C2(C)C)CC1=O` (configuration not stated), the AC50 was 30.7 µM (active) in test [1]; 28.5 µM (active) in [4]; 31.6 µM (active) in test [7]; 33.8 µM (active) in test [8]; 18 µM (active) in test [9]; 27.1 µM (active) in [15]. The outcome in test [2], in test [3], in test [5], in [6], in test [10] and in [11] was inactive. For the same compound, the result in test [12], in [13], in test [14], in [16], in test [17] and in [19] was inactive. Besides, the outcome in [20] was inactive.

Turning to `CC1=NNC(=O)N(/N=C/c2cccnc2)C1`, the result in [1], in [2], in [3], in test [4], in test [5] and in test [6] was inactive. The outcome in test [7], in test [8], in test [9], in [10], in test [11] and in test [12] was inactive. For the same compound, the outcome in [13], in test [14], in test [15], in test [16], in test [17] and in test [19] was inactive. In [20], the result was inactive.

As for `CCCSP(=O)(OCC)SCCC`, the result in [1], in test [2], in [3], in test [4], in test [5] and in test [6] was inactive. Besides, the result in [7], in test [8], in test [9], in [10], in [11] and in [12] was inactive. Besides, the result in test [13], in [14], in [15], in test [16], in test [17] and in test [18] was inactive. Further, the result in test [19] and in test [20] was inactive.

`CN(C)NC(=O)CCC(=O)O`: the result in test [1], in test [2], in test [3], in [4], in test [5] and in test [6] was inactive. Further, the outcome in [7], in test [8], in test [9], in test [10], in [11] and in [12] was inactive. Besides, the result in [13], in test [14], in [15], in [16], in test [17] and in test [19] was inactive. For the same compound, the outcome in test [20] was inactive.

The AC50 is the midpoint of the concentration-response curve, whichever way the signal moves.
